High-throughput results: PubChem, Broad Institute
Only a selection was taken, and hits are over-represented in it overall.
DUX4 inh – inhibitors of DUX4-driven ZSCAN4 reporter expression, primary screen, 293T cells, Gaussia and Italica luciferase | 293T-iDUX4 ZSCAN4-Gaussia luciferase reporter, 24 h; stronger effect = lower value | activity change, negative = inhibition, % (no concentration beside the values) | 37,000 tested, 0.8% active | AID 1224904, 2016;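 active = mean inhibition of at least 10% in the main channel, exceeding the control channel by a set limit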;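 also: 0% = median of neutral control wells and -100% = median of positive control wells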
Numbers without * were called inactive; ! = a repeat was not active.

SMILES	DUX4 inh
C[C@H]1CN([C@@H](C)CO)C(=O)c2c(c3ccccc3n2C)-c2ccccc2CO[C@@H]1CN(C)Cc1ccc(C(=O)O)cc1	16.3
COc1ccc(C#Cc2ccc([C@H]3[C@@H](CO)N4CCCCN(Cc5ccncc5)C[C@H]34)cc2)cc1	-32.2*
CCCNC(=O)Nc1ccc2c(c1)C(=O)N(C)[C@@H]1CC[C@@H](CC(=O)NCCCN(C)C)O[C@@H]1CO2	2.8
OC[C@H]1[C@H](c2ccc(C#CC3(O)CCCC3)cc2)[C@@H]2CN(Cc3ccncc3)CCCCN12	14.7
CN1C(=O)c2cc(NC(=O)c3cscn3)ccc2OC[C@@H]2O[C@@H](CC(=O)N3CCOCC3)CC[C@@H]21	1.5
O=C(Nc1ccc(F)cc1)Nc1ccc2c(c1)[C@@H]1C[C@H](CC(=O)N3CCOCC3)O[C@H](CO)[C@@H]1O2	-7.6
COc1cccc(-c2ccc(C3[C@@H]4CN(S(=O)(=O)c5cn(C)cn5)C[C@H]3N4)cc2)c1 (stereo partly drawn)	-33.7*!
O=C(C1CCOCC1)N1CC2(C1)[C@@H](c1ccccc1)[C@@H](CO)N2Cc1ccc(Cl)cc1	4.1
C/C=C/c1ccc(C2[C@@H]3CN(Cc4ccc5c(c4)OCO5)C[C@H]2N3)cc1 (stereo partly drawn)	-9.8
COc1ccccc1CN1CC[C@@H]2[C@@H](CO)Nc3ccc(-c4cccc(F)c4)cc3[C@@H]21	-23.5*
O=C(C1CC1)N1CCCCN2[C@H](C1)[C@H](c1ccc(-c3cccc(F)c3)cc1)[C@@H]2CO	0.8
COc1cccc(S(=O)(=O)N2C[C@@H]3N[C@H](C2)C3c2ccc(-c3ccccc3C)cc2)c1 (stereo partly drawn)	-35.6*!
O=C(C[C@@H]1C[C@H]2c3cc(NC(=O)CC4CC4)ccc3O[C@H]2[C@@H](CO)O1)NCc1cc(F)ccc1F	6.8
CNC[C@H]1Oc2c(NC(=O)Nc3ccc(C(F)(F)F)cc3)cccc2C(=O)N([C@@H](C)CO)C[C@H]1C	0.0
CCC(=O)N1[C@@H](CO)[C@@H]2c3ccccc3N(C(=O)CC(F)(F)F)C[C@@H]21	1.2
COc1ccc2c3c(n(C)c2c1)[C@H](CO)N(CC1CC1)CC31CN(Cc2ccc(F)cc2)C1	-3.5
Cc1noc(C)c1NC(=O)N[C@H]1CC[C@@H](CC(=O)N2CCN(C)CC2)O[C@@H]1CO	1.5
CO[C@H]1CN(C)C(=O)c2cc(NC(=O)c3cnccn3)ccc2OC[C@H](C)N(C)C[C@H]1C	7.4
O=C(C[C@@H]1C[C@H]2c3cc(NC(=O)Cc4ccncc4)ccc3O[C@H]2[C@@H](CO)O1)NCc1cccc(F)c1	3.8
C/C=C/c1ccc([C@@H]2[C@H](CO)N(C(=O)CC)C23CN(S(C)(=O)=O)C3)cc1	4.0
COc1ccc2c3c([nH]c2c1)[C@@H](CO)N(C(=O)CN1CCOCC1)CC31CCN(CC2CCCC2)CC1	17.7
COc1ccc(-c2ccc3c(c2)[C@@H]2[C@@H](CCN2S(=O)(=O)c2ccccc2F)[C@H](CO)N3C)cc1	-7.5
O=S(=O)(c1ccccc1)N1C[C@@H]2N[C@H](C1)C2c1ccc(-c2cccnc2)cc1 (stereo partly drawn)	-12.6*!
CN(C)C(=O)c1ccc(-c2ccc(C3[C@@H]4CN(Cc5ccc6c(c5)OCO6)C[C@H]3N4)cc2)cc1 (stereo partly drawn)	-29.7*!
CC(C)[C@@H]1C(=O)N[C@@H](c2ccc3c(c2)OCO3)C/C=C/C[C@H](C)Oc2ccccc2C(=O)N1C	-0.4
SMILES	DUX4 inh
COCC(=O)N1[C@H](CO)[C@@H](c2ccccc2)C12CN(C(=O)Cc1ccccn1)C2	7.7
CC(=O)N1CC(=O)N2[C@H](C1)[C@@H](c1ccc(C#Cc3cccnc3)cc1)[C@@H]2CO	3.1
CO[C@@H]1CN(C)C(=O)c2ccc(NC(=O)c3nc4ccccc4s3)cc2OC[C@@H](C)N(Cc2cccnc2)C[C@H]1C	-64.9*
OC[C@@H]1[C@@H](c2ccc(C#Cc3ccccc3F)cc2)[C@@H]2CN(CC3CCOCC3)CCCCN12	-28.1*
CO[C@H](CN(C)C(=O)C1CCOCC1)[C@@H](C)CN(C(=O)Nc1ccc(F)cc1)[C@H](C)CO	-2.8
C[C@H]1CN([C@@H](C)CO)C(=O)c2cccc(NC(=O)c3cnccn3)c2O[C@H]1CN(C)C(=O)NC1CCCCC1	1.7
COc1cccc(-c2ccc(C3[C@@H]4CN(S(=O)(=O)Cc5ccccc5)C[C@H]3N4)cc2)c1 (stereo partly drawn)	-21.8*
COC(=O)[C@@H]1[C@@H](CO)[C@@H]2Cn3c(ccc(-c4ccccc4F)c3=O)[C@@H]2N1C(=O)CC1CC1	-1.0
CN(C)C(=O)c1ccc(-c2ccc3c(c2)[C@H]2[C@H](CCN2C(=O)C2CCOCC2)[C@@H](CO)N3C)cc1	10.1
CCC(=O)N1CC2(C1)[C@H](c1ccccc1)[C@@H](CO)N2Cc1ccccc1F	3.2
COCC(=O)N1CC(=O)N2[C@H](CO)[C@H](c3ccc(-c4cccnc4)cc3)[C@H]2C1	13.2
OC[C@H]1Nc2ccc(-c3ccc(F)cc3)cc2[C@@H]2[C@H]1CCN2Cc1ccc(F)cc1	-4.3
O=S(=O)(c1ccc(-c2ccccc2)cc1)N1C[C@@H]2N[C@H](C1)C2c1ccc(-c2ccncc2)cc1 (stereo partly drawn)	-32.8*
COc1ccc2c3c(n(C)c2c1)[C@H](CO)N(Cc1cccc(F)c1)CC31CN(C)C1	-2.9
C[C@H](NC(=O)N(C)C[C@H]1OCc2ccccc2-c2ccccc2C(=O)N([C@H](C)CO)C[C@@H]1C)c1ccccc1	6.9
O=C(c1cnccn1)N1CC(=O)N2[C@H](CO)[C@H](c3ccc(C#CCc4ccccc4)cc3)[C@H]2C1	-1.1
O=C(CN1CCOCC1)N1CCCCN2[C@H](C1)[C@@H](c1ccc(/C=C/c3ccccc3)cc1)[C@@H]2CO	-6.7
CS(=O)(=O)N1C[C@@H]2N[C@H](C1)[C@@H]2c1ccc(-c2ccccc2)cc1	-50.6*
CC(=O)N(C[C@H]1N[C@H](CO)[C@@H]1c1ccc(-c2cccc(F)c2)cc1)C1CCCC1	0.8
CCCC#Cc1ccc([C@H]2[C@H](CO)N3CCCCN(Cc4ccncc4)C[C@@H]23)cc1	19.6
O=C(Cc1ccncc1)N1CC[C@@H]2[C@@H](CO)Nc3ccc(-c4cccc(F)c4)cc3[C@@H]21	-9.2
Cc1cccc(-c2ccc([C@@H]3[C@@H](CO)N4CCCCN(Cc5ccncc5)C[C@H]34)cc2)c1	-4.7
CC(=O)N1CC(=O)N2[C@H](CO)[C@@H](c3ccc(C#Cc4cccnc4)cc3)[C@@H]2C1	-4.5
COc1ccccc1S(=O)(=O)N1C[C@@H]2N[C@H](C1)C2c1ccc(-c2ccncc2)cc1 (stereo partly drawn)	-4.6
Cn1cnc(S(=O)(=O)N2CCCCN3[C@H](CO)[C@H](c4ccc(-c5cccc(F)c5)cc4)[C@@H]3C2)c1	6.4
COc1ccccc1CN1[C@@H](CO)[C@@H](c2ccccc2)C12CN(C(C)=O)C2	3.4
O=C(Nc1cccc(Cl)c1)N1C[C@@H]2[C@H](c3ccccc31)[C@H](CO)N2C(=O)C1CCCC1	3.8
COc1ccc2c3c(n(C)c2c1)[C@H](CO)N(C)CC31CN(C(=O)c2ccccc2F)C1	-32.1*
C[C@H]1CN([C@@H](C)CO)C(=O)Cc2cc(NS(=O)(=O)c3ccc(Cl)cc3)ccc2O[C@H]1CN(C)C(=O)Nc1ccc(C(F)(F)F)cc1	-2.2
CN(C)C(=O)c1ccc(-c2ccc([C@H]3[C@H]4CN(CCC(F)(F)F)CCCCN4[C@H]3CO)cc2)cc1	8.3
